# PHOSPHO1 block = blocks human PHOSPHO1 phosphatase activity | Q8TCT1 | recombinant PHOSPHO1, absorbance phosphatase assay | inhibition, % at 13.3 µM | hit rate 1.1% among 290,000 | AID 1565; in the data active means inhibition above about 60%
# ANO1 activ = mouse TMEM16A channel activation, primary screen | B-score at 10 µM | hit rate 0.3% among 340,000 | Q8BHY3 | AID 623877 | HEK293 TMEM16A/YFP-H148Q/I152L, iodide quench fluorescence; active compounds read low;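 active means fluorescence-ratio B-score plate-corrected deviation score at least 3 library SD below zero, with starting fluorescence score within 5 deviations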;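 further: channel opened by trigger with iodide after compound preincubation; score built on the fluorescence ratio of max minus min over baseline; more negative score means more quench and so TMEM16A activation or potentiation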
# TMEM16A inh = inhibitors of mouse TMEM16A calcium-activated chloride channel; Q8BHY3; HEK293 TMEM16A/YFP iodide influx fluorescence, ionomycin; normalized B-score (activity score, 25-100; higher = stronger inhibition) at 10 µM; hit rate 1.2% among 310,000;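 active means ratio plate-corrected score three or more library SD toward inhibition, starting fluorescence score within five deviations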;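 further: score derived from kinetic fluorescence span divided by baseline fluorescence per well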
# HDAC3 inh = inhibitors of human histone deacetylase 3. hit rate 0.15% among 320,000. recombinant HDAC3, fluorogenic peptide/trypsin coupled, fluorescence. O15379. inhibition, % at 8.3 µM; in the data active means inhibition above about 26%, passing the limit was not always enough
# CHT PAM = allosteric activators of human choline transporter CHT; Q9GZV3; CHT-expressing cells, membrane potential dye, choline EC20; active compounds read high; LV-AA mutant CHT in HEK293 cells; B-score at 10 µM; hit rate 0.49% among 310,000;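 active means initial fluorescence not abnormally high and integrated response B-score, plate-corrected, over 3 SD above library mean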
# CHT block = inhibits the human high affinity choline transporter. Q9GZV3. CHT-expressing cells, membrane potential dye, choline response; active compounds read low. B-score at 10 µM. hit rate 0.86% among 310,000;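 active means B-score over 3 SD under the library average, and starting fluorescence ratio not unusually high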;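 further: choline stimulus applied at its EC90 after an EC20 pre-addition; B-score computed on integrated fluorescence ratio after choline addition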
# Numbers without * were called inactive; i = inactive; / = not tested or not shown. Rows were chosen to be rich in hits. Some 3.2% of all compounds tested hit in one or more screens of this group.
SMILES,PHOSPHO1 block,ANO1 activ,TMEM16A inh,HDAC3 inh,CHT PAM,CHT block
CC(Sc1n[nH]c(-c2cccs2)n1)C(=O)Nc1ccccc1F (stereo not drawn),/,i,/,0,/,/
CNC(=O)c1c(N)sc2c1CCCCC2,71*,/,i,-1,i,i
O=[N+]([O-])c1ccc(Sc2cccc[n+]2[O-])c2nonc12,8,-4.9*,/,/,/,/
Cc1cc(=O)[nH]c(SCc2cn3ccccc3n2)n1,-58,i,i,3,i,i
Cc1cccn2c(=O)c3cc(C#N)c(=NC(=O)c4ccncc4)n(CCCOC(C)C)c3nc12,96*,i,i,-219,i,i
O=C1NC(=Nc2ccccc2Cl)S/C1=C\c1cccc([N+](=O)[O-])c1,19,i,25*,-7,i,i
Cn1cccc1Cc1nnc(SCC(=O)NCC2CCCO2)n1-c1ccc(F)cc1 (stereo not drawn),16,i,i,3,i,i
COc1ccc(NS(=O)(=O)c2ccc(NC(=S)NC(=O)C(C)C)cc2)cc1,-12,i,25*,2,i,i
Cc1cc(C)c2nc(NNC(=O)c3ccc(S(=O)(=O)N4CC(C)CC(C)C4)cc3)sc2c1 (stereo not drawn),-16,i,i,3,i,i
C/C(=N\NC(=O)c1nn(C)cc1Cl)c1ccncc1,6,i,i,1,i,i
COc1cc(C=O)ccc1OCCOc1ccccc1[N+](=O)[O-],-9,i,i,3,i,i
O=C(NCc1nnc(SCC(=O)N2CCN(c3ccccc3)CC2)o1)c1ccc(F)cc1,8,i,i,1,i,i
O=C1CCN(C(=O)CSc2ccc(Cl)cc2)N1,20,i,i,-6,i,i
O=C1NC(=S)S/C1=C\c1ccc(SCc2ccco2)o1,80*,i,i,8,i,i
O=C1NC2(CCCCCC2)C(=O)N1Cc1c(F)cccc1Cl,27,/,i,0,i,i
COc1ccc(-c2ccc3c(c2)S(=O)(=O)c2cccc(C(=O)NCc4cccc(OC(F)(F)F)c4)c2C3=O)cc1OC,/,-4.6*,/,6,/,/
O=C(COC(=O)c1ccc(O)cc1)Nc1cccc(S(=O)(=O)NC2=NCCC2)c1,/,-31*,/,3,/,/
Cc1ccc(-n2nc3c(c2NC(=O)C(C)(C)C)CSC3)c(C)c1,88*,i,i,1,i,i
CCOc1cc(CNCC(O)c2ccccc2)cc(Cl)c1OC (stereo not drawn),62*,i,i,-5,i,i
Cc1cccc(C(=O)NNC(=O)C23CC4CC(CC(C4)C2)C3)c1O,28,i,i,0,i,i
Cc1c(Br)c(O)c(Br)c2sc(=O)oc12,-69,i,i,4,i,-8.2*
O=C1[C@@H]2[C@@H]3C[C@@H]([C@H]4ON=C(c5ccc(OCc6ccccc6)cc5)[C@@H]34)[C@@H]2C(=O)N1c1ccc2c(c1)OCO2,4,i,i,-2,i,i
Cc1cccc(NCc2ccc(O)c3ncccc23)c1,40,i,i,9,i,i
CCN(CC)c1ccc(NC(=O)c2cc(Cl)ccc2OC)cc1,76*,i,i,9,i,i
Cc1ccc(S(=O)(=O)/N=C2/NC(=O)/C(=C/c3ccc(Br)o3)S2)cc1,21,i,25*,8,i,i
SMILES,PHOSPHO1 block,ANO1 activ,TMEM16A inh,HDAC3 inh,CHT PAM,CHT block
O=C(O)c1[nH]c2ccccc2c1NS(=O)(=O)c1ccc(F)cc1,-5,-49*,i,-7,i,i
Cc1cc(C(F)(F)F)nn1Cc1n[nH]c(=S)n1-c1ccc(Cl)cc1,102*,i,i,-1,i,i
Cc1nc2c(C(=O)NCCC3=CCCCC3)c[nH]n2c(=O)c1Cl,82*,i,i,1,i,i
CCn1c(=O)n(Cc2ccco2)c(=N)c2c3c(sc21)COC(C)(C)C3,63*,i,i,0,i,i
CCCc1nc2ccccc2c(C(=O)OC2CCOC2=O)c1CC (stereo not drawn),66*,i,i,9,i,i
CCC1(C)Cc2c(sc3c2c(=O)n(-c2ccccc2)c(=O)n3C)CO1 (stereo not drawn),77*,i,i,3,i,i
Cc1cc(NC(=S)N(Cc2ccc(Br)cc2)Cc2ccc(C(=O)O)cc2)ccc1Cl,-1,i,25*,12,i,i
O=C1CCCC2=C1C(c1ccc(OS(=O)(=O)c3ccc(Cl)cc3)cc1)C1=C(CCCC1=O)O2,29,i,i,2,i,i
NS(=O)(=O)c1ccc(NCc2cc(Cl)ccc2OCc2ccc(F)cc2)cc1,-4,i,25*,8,i,i
Cc1cccnc1NC(=O)c1ccc2c(c1)OCO2,/,i,i,4,i,i
O=C1c2ccccc2C(O)N1c1cccnc1 (stereo not drawn),6,i,i,1,i,i
Cc1nnc(SCC(=O)N2CCN(S(=O)(=O)c3ccc(Cl)cc3)CC2)n(N)c1=O,3,-17*,i,3,i,i
Cc1cc(C)c(NC(=O)Cc2ccc(-n3cccc3)cc2)c(C)c1,10,i,i,-2,i,i
Cc1cccc(C)c1OCC(=O)Nc1cccc(NC(=O)c2ccco2)c1,-11,i,100*,-1,i,i
Cn1cc(C(c2ccccc2OCC(=O)O)c2cn(C)c3ccccc23)c2ccccc21,25,i,25*,3,i,i
COc1ccc(Br)cc1C1CC(=O)N2CN(C)CSC2=C1C#N (stereo not drawn),48,i,i,2,i,i
COCCN(C(=O)c1ccco1)c1nc(-c2ccccc2)cs1,34,i,i,5,i,i
CSc1ccc(COC(=O)c2cc([N+](=O)[O-])ccc2N2CCOCC2)cc1,/,i,i,-8,6.3*,i
O=C(Nc1ccc(O)cc1)c1ccc(NC(=O)C2CCCO2)cc1 (stereo not drawn),66*,i,i,4,i,i
O=C(CNC(=O)c1ccc2c(c1)OCO2)Nc1cccc(Br)c1,/,i,/,3,/,/
O=S(=O)(c1cccs1)N1CCN(CC(O)COc2cc(Cl)ccc2Cl)CC1 (stereo not drawn),-20,-14*,25*,2,i,i
